Source: PubChem BioAssay (EPA / NIEHS)
Values joined by “and” are separate entries in the source; they are usually repeats but may differ in a detail not shown here. Equal values may be shown once. Records with an inconclusive call do not appear. Some compounds were tested as several samples or in several runs, with calls that do not always agree. Active and inactive are the calls of the source. How the source made its calls, unless noted: active means hit-call score of the fitted dose curve at least 0.9, where 1 is the maximum; inconclusive means response in the unintended direction; inactive means score below 0.9.

Legend:
[1] = molecular target: Estrogen receptor beta (Homo sapiens) (UniProt Q92731); test: OT_ER_ERbERb_1440: Odyssey Thera (OT) 24-hour HEK293T Protein-Complementation Assay for Estrogen Receptor-beta/-beta Homodimer (AID 2283380);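 further: fluorescence gain from ER beta LBD homodimer complementation read by laser scanning cytometry; scored as signal increase over DMSO baseline for both agonists and antagonists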
Procedure, shortened: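 Fluorescence increase, nuclear for agonists or whole-cell for antagonists, relative to DMSO vehicle, quantified by laser scanning cytometer after fixation and Draq5 staining. Readout from 24 h treatment of HEK293T cells carrying complementation-paired ER beta LBD (aa 310-547).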

[2] = molecular target: Estrogen receptor (Homo sapiens) (UniProt P03372); test: OT_ERa_GFPERaERE_0480: Odyssey Thera (OT) 8-hour HeLa Transcription Induction Assay for Estrogen Receptor (AID 2283381; active means hit-call score of the fitted dose curve at least 0.9, where 1 is the maximum; inactive means score below 0.9)
Procedure, shortened: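 An 8 h HeLa transcription-induction format with a GFP reporter under ERE control, read by fluorescence microscopy; single endpoint fitted positively with DMSO as baseline.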

[3] = molecular target: Estrogen receptor (Homo sapiens) (UniProt P03372); test: OT_ERa_GFPERaERE_0120: Odyssey Thera (OT) 2-hour HeLa Transcription Induction Assay for Estrogen Receptor (AID 2283382)
Procedure, shortened: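 Two-hour compound treatment of HeLa cells preceded microscopy imaging of an inducible fluorescent reporter. Image-based quantification gave one endpoint, analysed for signal increase relative to DMSO controls.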

[4] = molecular target: Retinoic acid receptor RXR-alpha (Homo sapiens) (UniProt P19793); test: OT_NURR1_NURR1RXRa_0480: Odyssey Thera (OT) 8-hour HEK293T Protein Complementation Assay for Nurr1/retinoid X receptor (RXR) (AID 2283385)
Procedure, shortened: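 Gain in fluorescent complementation signal over DMSO, measured 8 hours after chemical dosing of human kidney HEK293T cells, indicated enhanced Nurr1–RXRα association.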

[5] = molecular target: Retinoic acid receptor RXR-alpha (Homo sapiens) (UniProt P19793); test: OT_NURR1_NURR1RXRa_1440: Odyssey Thera (OT) 24-hour HEK293T Protein Complementation Assay for Nurr1/retinoid X receptor (RXR) (AID 2283386)
Procedure, shortened: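 Cell-based binding reporter: HEK293T cells, 24 h exposure, fluorescence-detected fragment complementation, DMSO as baseline.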

[6] = molecular target: Peroxisome proliferator-activated receptor gamma (Homo sapiens) (UniProt P37231); test: OT_PPARg_PPARgSRC1_0480: Odyssey Thera (OT) 8-hour Protein-Complementation Assay for Peroxisome Proliferator-activated Receptor Gamma / SRC-1 Co-activator (AID 2283387);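 further: nuclear to cytoplasmic split Venus YFP fluorescence ratio reporting PPARg SRC-1 interaction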
Procedure, shortened: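 Read-out: 488 nm N/C fluorescence ratio from complemented Venus YFP fragments, ≥350 cells per image, gain-of-signal fitted against DMSO baseline. Fusions of PPARg/SRC-1 with IFP1/IFP2 expressed transiently in HEK293T; compounds applied 8 h.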

[7] = molecular target: Peroxisome proliferator-activated receptor gamma (Homo sapiens) (UniProt P37231); test: OT_PPARg_PPARgSRC1_1440: Odyssey Thera (OT) 24-hour Protein-Complementation Assay for Peroxisome Proliferator-activated Receptor Gamma/ SRC-1 Co-activator (AID 2283388);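 further: nuclear to cytoplasmic ratio of reconstituted Venus YFP fluorescence in fixed imaged cells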
Procedure, shortened: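 Protein-fragment complementation between PPARg and coactivator SRC-1 was measured by fluorescence imaging in transiently transfected HEK293T cells after 24 h treatment. Signal was quantified as N/C ratio in the 488 nm channel, with DMSO as negative control.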

[8] = CEETOX_H295R_11DCORT: CeeTox H295R High-throughput Steroidogenesis Assay for 11-Deoxycortisol (11DCORT) (AID 2283432; active means hit-call score of the fitted dose curve at least 0.9, where 1 is the maximum; inactive means score below 0.9;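 on AC50: 11-deoxycortisol secreted into the medium measured by LC-MS/MS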); conditions: actives raise or lower the signal
Procedure, shortened: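 H295R cells; 10 uM forskolin prestim 48 h; compound in 0.1% DMSO 48 h; media extracted with MTBE; 11-deoxycortisol by LC-MS/MS, 7-point standard curve; gain/loss vs DMSO baseline; viability by MTT in same wells.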

[9] = CEETOX_H295R_OHPREG: CeeTox H295R High-throughput Steroidogenesis Assay for OH-Pregnenolone (OHPREG) (AID 2283434; active means hit-call score of the fitted dose curve at least 0.9, where 1 is the maximum; inactive means score below 0.9); conditions: actives raise or lower the signal
Procedure, shortened: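 Secreted 17alpha-hydroxypregnenolone measured by HPLC-MS/MS after liquid-liquid extraction. Human adrenal H295R cells received 48 h forskolin (10 uM) stimulation before 48 h chemical exposure at 0.1% final DMSO; MTT viability in same wells; bidirectional fit against DMSO.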

[10] = CEETOX_H295R_OHPROG: CeeTox H295R High-throughput Steroidogenesis Assay for OH-Progesterone (OHPROG) (AID 2283435; active means hit-call score of the fitted dose curve at least 0.9, where 1 is the maximum; inactive means score below 0.9;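 on AC50: 17alpha-hydroxyprogesterone secreted into medium measured by HPLC-MS/MS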); conditions: actives raise or lower the signal
Procedure, shortened: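 Human adrenocortical H295R cells, passage 10 or lower, were treated with chemical for 48 h after forskolin priming, and hormone output in the medium was quantified by LC-MS/MS.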

[11] = CEETOX_H295R_ANDR: CeeTox H295R High-throughput Steroidogenesis Assay for Androstenedione (ANDR) (AID 2283436; active means hit-call score of the fitted dose curve at least 0.9, where 1 is the maximum; inactive means score below 0.9); conditions: actives raise or lower the signal
Procedure, shortened: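 Medium from 48 h chemical-treated H295R adrenal cells was extracted with MTBE and androstenedione measured by LC-MS/MS. Activity was fit in both directions relative to DMSO. Cytotoxic concentrations were re-tested after dilution until MTT viability reached ≥70%.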

[12] = CEETOX_H295R_CORTIC: CeeTox H295R High-throughput Steroidogenesis Assay for Corticosterone (CORTIC) (AID 2283437; active means hit-call score of the fitted dose curve at least 0.9, where 1 is the maximum; inactive means score below 0.9); conditions: actives raise or lower the signal
Procedure, shortened: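 Medium corticosterone was quantified by tandem mass spectrometry following 48 hours of chemical exposure (0.1% DMSO) in human H295R cells previously stimulated 48 hours with 10 uM forskolin. Viability checked by MTT; chemicals diluted and retested when viability fell below 70%.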

[13] = CEETOX_H295R_CORTISOL: CeeTox H295R High-throughput Steroidogenesis Assay for Cortisol (AID 2283438; active means hit-call score of the fitted dose curve at least 0.9, where 1 is the maximum; inactive means score below 0.9;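 further: cortisol secreted into medium quantified by LC-MS/MS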); conditions: actives raise or lower the signal
Procedure, shortened: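 Steroidogenesis in H295R, per modified OECD 456: 48 h forskolin (10 uM), then 48 h exposure, 0.1% DMSO. Cortisol by extraction and tandem MS; viability by MTT (570/650 nm); cytotoxic chemicals diluted and re-tested.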

[14] = CEETOX_H295R_DOC: CeeTox H295R High-throughput Steroidogenesis Assay for DOC (AID 2283439; active means hit-call score of the fitted dose curve at least 0.9, where 1 is the maximum; inactive means score below 0.9); conditions: actives raise or lower the signal
Procedure, shortened: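 H295R, fsk 10 uM ×48 h pre, cmpd ×48 h (0.1% DMSO). Media → MTBE extr. → LC-MS/MS, DOC. Bidirectional fit vs DMSO; MTT viability same wells, re-test diluted if <70%.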

[15] = CEETOX_H295R_ESTRADIOL: CeeTox H295R High-throughput Steroidogenesis Assay for Estradiol (AID 2283440; active means hit-call score of the fitted dose curve at least 0.9, where 1 is the maximum; inactive means score below 0.9;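 further: estradiol secreted into medium quantified by LC-MS/MS after dansyl derivatisation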); conditions: actives raise or lower the signal
Procedure, shortened: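 Estradiol secreted into the medium was measured by tandem mass spectrometry after liquid-liquid extraction and dansylation. Human H295R cells had been forskolin-primed (10 uM, 48 h) before a 48 h chemical exposure with 0.1% DMSO.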

[16] = CEETOX_H295R_ESTRONE: CeeTox H295R High-throughput Steroidogenesis Assay for Estrone (AID 2283441; active means hit-call score of the fitted dose curve at least 0.9, where 1 is the maximum; inactive means score below 0.9;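 further: estrone secreted into medium measured by LC-MS/MS after dansyl derivatization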); conditions: actives raise or lower the signal
Procedure, shortened: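 Forskolin-stimulated H295R cells are treated 48 h with chemical, and estrone in the medium is measured by LC-MS/MS. Activity is fitted in both directions relative to DMSO controls, with chemicals diluted until MTT viability reaches at least 70%.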

[17] = CEETOX_H295R_PROG: CeeTox H295R High-throughput Steroidogenesis Assay for Progesterone (PROG) (AID 2283442; active means hit-call score of the fitted dose curve at least 0.9, where 1 is the maximum; inactive means score below 0.9;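 on AC50: human H295R adrenal cells primed with 10 µM forskolin before dosing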); conditions: actives raise or lower the signal
Procedure, shortened: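 Steps: seed H295R cells and let them adhere overnight; prime 48 h with 10 uM forskolin; dose with compound in DMSO at 0.1% final for 48 h; extract medium steroids with MTBE; measure progesterone by LC-MS/MS. MTT viability was run in the same wells.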

[18] = read-out: Tumor necrosis factor receptor superfamily member 6 (Homo sapiens) (UniProt P25445); test: LTEA_HepaRG_FAS: Life Technologies and Expression Analysis (LTEA) Assay for Fas cell surface death receptor (FAS) using HepaRG (AID 2283447; active means hit-call score of the fitted dose curve at least 0.9, where 1 is the maximum; inactive means score below 0.9); conditions: mRNA level, 48 h; actives raise or lower the signal
Procedure, shortened: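 FAS transcript level was measured by TaqMan qRT-PCR against three housekeeping genes after 48 h chemical exposure. Cells were HepaRG, 0.5% DMSO vehicle, with a top concentration of 100 uM and half-log dilutions over eight points, in duplicate.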

[19] = molecular target: Bile acid receptor (Homo sapiens) (UniProt Q96RI1); test: OT_FXR_FXRSRC1_1440: Odyssey Thera (OT) 24-hour HEK293T Protein-Complementation Assay for Farnesoid X receptor/SRC-1 Co-activator (AID 2283384)
Procedure, shortened: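 Single endpoint, analysed for increased fluorescence against DMSO controls. HEK293T cells carrying FXR and SRC-1 linked to complementary reporter halves were exposed to chemicals for 24 h before reading.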

Measured: AC50

Chain of Estrogen receptor (Homo sapiens) (P03372 whole entry, looked up): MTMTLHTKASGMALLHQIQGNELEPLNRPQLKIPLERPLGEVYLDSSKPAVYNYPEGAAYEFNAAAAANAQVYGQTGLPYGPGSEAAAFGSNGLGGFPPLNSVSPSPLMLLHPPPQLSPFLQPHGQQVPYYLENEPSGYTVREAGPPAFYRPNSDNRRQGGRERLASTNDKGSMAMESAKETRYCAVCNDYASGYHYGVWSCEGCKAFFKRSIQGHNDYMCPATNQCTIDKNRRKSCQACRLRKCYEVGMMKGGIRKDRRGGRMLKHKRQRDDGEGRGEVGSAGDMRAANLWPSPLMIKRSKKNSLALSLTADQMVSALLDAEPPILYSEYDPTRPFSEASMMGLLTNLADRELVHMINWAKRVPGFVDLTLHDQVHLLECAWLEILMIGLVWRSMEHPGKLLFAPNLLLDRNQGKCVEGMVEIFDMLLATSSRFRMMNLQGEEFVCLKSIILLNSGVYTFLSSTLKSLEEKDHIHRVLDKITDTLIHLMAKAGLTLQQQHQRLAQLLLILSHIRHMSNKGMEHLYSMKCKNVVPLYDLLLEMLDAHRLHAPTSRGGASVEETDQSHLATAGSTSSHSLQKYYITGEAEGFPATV
Chain of Retinoic acid receptor RXR-alpha (Homo sapiens) (P19793 whole entry, looked up, the tested form may be a part): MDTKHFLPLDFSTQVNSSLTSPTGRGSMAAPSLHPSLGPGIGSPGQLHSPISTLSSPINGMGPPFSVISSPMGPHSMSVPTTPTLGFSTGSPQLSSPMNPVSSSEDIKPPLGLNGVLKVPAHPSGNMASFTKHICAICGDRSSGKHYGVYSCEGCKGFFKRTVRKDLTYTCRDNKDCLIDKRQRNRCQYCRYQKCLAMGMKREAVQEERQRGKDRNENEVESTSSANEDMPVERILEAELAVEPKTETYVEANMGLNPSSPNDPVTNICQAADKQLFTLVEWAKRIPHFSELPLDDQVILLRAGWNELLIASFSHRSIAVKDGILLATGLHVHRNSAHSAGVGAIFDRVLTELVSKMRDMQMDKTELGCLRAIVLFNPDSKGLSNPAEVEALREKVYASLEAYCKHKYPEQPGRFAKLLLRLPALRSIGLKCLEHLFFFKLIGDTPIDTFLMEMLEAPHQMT
Chain of Peroxisome proliferator-activated receptor gamma (Homo sapiens) (P37231 whole entry, looked up, the tested form may be a part): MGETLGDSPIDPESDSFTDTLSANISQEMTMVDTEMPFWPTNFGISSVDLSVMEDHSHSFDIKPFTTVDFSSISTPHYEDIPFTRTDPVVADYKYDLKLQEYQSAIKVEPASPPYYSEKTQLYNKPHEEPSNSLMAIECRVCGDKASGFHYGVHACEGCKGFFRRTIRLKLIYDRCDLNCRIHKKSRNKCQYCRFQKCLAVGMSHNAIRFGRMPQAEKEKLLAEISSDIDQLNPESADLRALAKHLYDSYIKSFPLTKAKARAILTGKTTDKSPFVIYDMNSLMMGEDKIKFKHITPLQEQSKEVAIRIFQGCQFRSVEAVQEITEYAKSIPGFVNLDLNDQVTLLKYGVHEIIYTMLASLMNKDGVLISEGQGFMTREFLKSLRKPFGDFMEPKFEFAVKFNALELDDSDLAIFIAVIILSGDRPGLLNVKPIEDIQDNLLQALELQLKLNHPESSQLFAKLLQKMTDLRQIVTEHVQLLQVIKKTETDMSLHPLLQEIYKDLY
Chain of Bile acid receptor (Homo sapiens) (Q96RI1 whole entry, looked up): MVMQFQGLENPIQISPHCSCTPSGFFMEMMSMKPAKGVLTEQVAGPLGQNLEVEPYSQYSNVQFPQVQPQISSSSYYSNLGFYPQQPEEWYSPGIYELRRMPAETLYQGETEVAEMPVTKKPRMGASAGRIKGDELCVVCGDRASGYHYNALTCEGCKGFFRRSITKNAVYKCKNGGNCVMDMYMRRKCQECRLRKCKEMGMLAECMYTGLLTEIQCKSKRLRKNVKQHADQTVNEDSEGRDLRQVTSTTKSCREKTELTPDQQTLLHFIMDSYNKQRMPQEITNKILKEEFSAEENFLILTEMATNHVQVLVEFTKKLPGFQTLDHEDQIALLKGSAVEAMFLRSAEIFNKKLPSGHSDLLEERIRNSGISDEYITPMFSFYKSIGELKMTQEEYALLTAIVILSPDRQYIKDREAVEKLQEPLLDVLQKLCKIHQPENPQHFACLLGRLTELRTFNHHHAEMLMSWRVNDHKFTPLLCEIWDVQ
Chain of Estrogen receptor beta (Homo sapiens) (Q92731 whole entry, looked up, the tested form may be a part): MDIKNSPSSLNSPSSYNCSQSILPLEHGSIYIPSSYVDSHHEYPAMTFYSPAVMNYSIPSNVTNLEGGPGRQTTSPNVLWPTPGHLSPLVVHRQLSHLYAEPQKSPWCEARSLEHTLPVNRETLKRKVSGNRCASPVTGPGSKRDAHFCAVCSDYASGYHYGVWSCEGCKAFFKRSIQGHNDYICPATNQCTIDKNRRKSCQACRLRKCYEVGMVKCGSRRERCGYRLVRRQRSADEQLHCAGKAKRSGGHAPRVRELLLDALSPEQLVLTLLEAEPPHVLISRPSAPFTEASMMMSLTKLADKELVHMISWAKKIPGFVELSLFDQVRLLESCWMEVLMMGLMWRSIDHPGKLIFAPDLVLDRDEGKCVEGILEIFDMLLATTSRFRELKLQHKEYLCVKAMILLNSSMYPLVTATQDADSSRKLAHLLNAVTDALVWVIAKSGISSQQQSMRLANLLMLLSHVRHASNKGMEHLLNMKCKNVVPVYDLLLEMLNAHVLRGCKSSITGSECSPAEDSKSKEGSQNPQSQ

O=C(O)c1ccccc1C(c1ccc(O)cc1)c1ccc(O)cc1
active: [8] 25 µM | [10] 7.38 µM | [14] 6.89 µM | [17] 10.2 µM
not listed: [19]
inactive: all other assays above

OC1CCC(C2CCCCC2)CC1 (stereo not drawn)
inactive: [1] | [2] | [3] | [19] | [4] | [5] | [6] | [7] | [8] | [10] | [13] | [14] | [15] | [17] | [18]
active: [1] 57.8 µM and 49.5 µM and 59.4 µM | [12] 23.2 µM

C#C[C@]1(O)CC[C@H]2[C@@H]3CCC4=CC(=O)CC[C@@H]4[C@H]3CC[C@@]21C
inactive: [1] | [4] | [5] | [6] | [7] | [12] | [18]
active: [1] 29.3 µM and 30.3 µM and 22.2 µM

CCCCCCCCC(=O)O
not listed: [6] | [7] | [11] | [19]
inactive: all other assays above

CCCCC(CC)COC(=O)CCCCC(=O)OCC(CC)CCCC (stereo not drawn)
inactive: [1] | [2] | [3] | [19] | [4] | [6] | [7] | [18]

CCCCCCCC(=O)O
inactive: [3] | [4] | [5] | [6] | [7] | [18]
active: [1] 21.3 µM | [2] 22.1 µM

C=C(C)C(=O)OCCC(F)(F)C(F)(F)C(F)(F)C(F)(F)C(F)(F)C(F)(F)F
inactive: [1] | [2] | [19] | [4] | [5] | [6] | [7] | [18]
active: [3] 12.5 µM
